Bioassay records (PubChem BioAssay)
Only some compounds are listed: those with a hit (about 5.4% of all), similar ones and a draw of the others.
SMARCA2 activ = increases SMARCA2 function in MMTV reporter cells; MG213 cells, MMTV-luciferase reporter, dexamethasone, overnight; 1% of 370,000 active; activation, % at 9.1 µM; AID 652017; in the data active = activation above about 7.8%;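 note: 0% = vehicle wells and 100% = reference activator wells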
JMJD2C inh = human JMJD2C demethylase inhibition; Q9H3R0; GST-JMJD2C(1-420) H3K9me3 demethylation, DELFIA europium; inhibition, % at 2.35 µM; 0.069% of 330,000 active; AID 2099;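 active = more than half of a compound's replicate wells show inhibition beyond 50%, single wells judged on their own value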;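 note: signal counts dimethyl H3K9 product captured on neutravidin plate; 0% = median of DMSO wells and 100% = 0.3 times that DMSO median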
Target sequence (Q9H3R0 1-420 limits assumed): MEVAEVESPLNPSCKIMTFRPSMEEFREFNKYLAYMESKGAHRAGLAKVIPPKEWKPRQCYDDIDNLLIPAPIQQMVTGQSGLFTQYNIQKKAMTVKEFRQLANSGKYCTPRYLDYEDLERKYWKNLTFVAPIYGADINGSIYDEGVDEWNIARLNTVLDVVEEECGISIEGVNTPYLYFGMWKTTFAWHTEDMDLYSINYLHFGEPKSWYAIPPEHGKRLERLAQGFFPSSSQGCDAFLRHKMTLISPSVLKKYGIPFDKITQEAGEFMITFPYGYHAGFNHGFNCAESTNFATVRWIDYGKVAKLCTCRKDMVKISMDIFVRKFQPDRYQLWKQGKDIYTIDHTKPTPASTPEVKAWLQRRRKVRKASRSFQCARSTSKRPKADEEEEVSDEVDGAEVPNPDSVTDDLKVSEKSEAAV
ALR inh = human ALR oxidase inhibition via reduced H2O2 | inhibition, % (no concentration beside the values) | AID 485317 | 3.8% of 290,000 active | P55789 | purified ALR, DTT oxidation, H2O2 HRP-luminol luminescence;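 active = mean replicate inhibition above about 79%, with every replicate also reaching it, limit read from the data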
Granule exo inh = blocks lytic granule exocytosis | TALL-104 LAMP-1 surface exposure, flow cytometry; cells stimulated with thapsigargin and PMA | 0.66% of 360,000 active | AID 651702 | inhibition, % at 10 µM;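 active = inhibition above about 55%, limit read from the data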
PfM18AAP inh = blocks P. falciparum M18 aspartyl aminopeptidase | recombinant PfM18AAP, H-Glu-NHMec fluorogenic cleavage | inhibition, % at 7.35 µM | 1.2% of 290,000 active | AID 1822;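 active = inhibition above the campaign mean inhibition over all tested compounds plus 3 SD, cut at about 28% in these data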;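 note: 0% = plate median of test compound wells and 100% = 2 mM ZnCl2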
MIN6 prolif = MIN6 beta-cell proliferation induction. MIN6 cells proliferation, ATPlite luminescence, 48 h; cells starved in 0.2% serum; 100% = growth in 10% serum. proliferation, % at 10 µM. 0.29% of 330,000 active. AID 2380;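 active = compounds whose signal lies at least 3.5 SD above the mean of all wells on their plate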;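 note: 0% = DMSO-treated cells in low-serum medium and 100% = 10% serum control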
* = called active by the depositor; ? = inconclusive; / = not tested or not shown.

SMILES	SMARCA2 activ	JMJD2C inh	ALR inh	Granule exo inh	PfM18AAP inh	MIN6 prolif
O=C(O)Cc1sc(Nc2ccc(F)cc2)nc1-c1cccs1	2	-49	41	2	29*	-4
N#C/C(=N\Nc1cccc(F)c1)C(=O)C1CC1	-3	1	13	6	5	-2
Cn1cccc1C1C(C#N)=C(N)OC2=C1C(=O)CCC2 (configuration not stated)	0	6	-17	-5	28*	-4
CC(=O)C1=C(C)N(CC(C)C)C(=S)NC1c1ccc(Br)cc1 (configuration not stated)	0	/	/	/	/	/
Cc1cccc(Nc2nc(-c3c(C)nc4ccccn34)cs2)c1	-6	?	40	3	5	-4
O=C(NCCCO)c1ccc(CSc2nc3ccccc3c(=O)[nH]2)cc1	1	-6	100*	2	-8	-4
Nc1[nH]c(C(=O)c2ccc(Br)cc2)c(-c2ccccc2)c1C(=O)NCCc1c[nH]c2ccccc12	-3	/	/	/	/	/
COc1cccc(/C=N/NC(=O)c2ccc3nc[nH]c3c2)c1	-2	10	93*	2	10	-3
CCOC(=O)N1CCN(C(=O)C[C@@H]2C(=O)N3CCCC4=C3[C@@]2(C(=O)OC)CCCC4)CC1	0	/	/	/	/	/
O=[N+]([O-])c1ccc2c3n([n+]([O-])c2c1)CCN=C3c1ccc(Cl)cc1	1	4	-16	78*	/	-3
COc1cc(/C=C(/C#N)c2ccc(F)cc2)ccc1OCc1ccc(C(=O)O)o1	-2	11	97*	-10	2	1
CCCNC(=O)N1[C@@H](CO)[C@H](c2ccc(C3=CCCC3)cc2)[C@@H]1CN(CC)S(=O)(=O)c1ccccc1[N+](=O)[O-]	-5	/	/	/	/	/
O=C(CCS(=O)(=O)c1ccccc1)N(CCCN1CCOCC1)c1nc2c(F)cccc2s1	4	-31	/	29	/	-7
CC1CCc2c(sc(Nc3nc4c(F)cccc4s3)c2C(N)=O)C1 (configuration not stated)	-3	2	55	85*	24	-3
O=C(CSc1nnc(-c2ccco2)n1Cc1ccco1)c1ccc([N+](=O)[O-])cc1	-4	/	/	/	/	/
CC(=O)CC[C@@H]1CC[C@]2(CCCN(C(=O)c3ccno3)C2)O1	-1	/	/	/	/	/
CCCCOc1ccccc1NC(=O)C=C(C)C	-5	4	1	6	1	1
CCCc1cn(S(=O)(=O)c2ccc(OC)cc2OC)nc1N	-2	-2	98*	0	-6	2
CCN(CC)c1ccc(NC(=S)NC(=O)c2cccs2)cc1	6	3	98*	-1	5	-6
CC(OC(=O)c1cc(=O)c2ccccc2o1)C(=O)Nc1ccc(N(C)C)cc1 (configuration not stated)	3	/	/	1	/	-2
O=C(O)CC/C(=C\c1cc([N+](=O)[O-])ccc1Cl)c1nc2ccccc2s1	-3	2	96*	4	22	/
C[C@@H](C(=O)Nc1ccc(SC(F)F)cc1)N1C(=O)C2CCCCC2C1=O (some centres not stated)	2	-4	90*	-4	/	-2
CCN(CC)S(=O)(=O)c1ccc(Nc2ccc(-c3ccc4c(c3)OCCO4)nn2)cc1	8.6*	1	/	-1	-3	-3
CC(/C=C1\SC(=Nc2cccnc2)NC1=O)=C\c1ccccc1	-4	4	/	57*	-13	-6
C=CCNc1nc(C(=O)OCC(=O)Nc2ccc(S(N)(=O)=O)cc2)cs1	0	6	98*	1	/	-3
SMILES	SMARCA2 activ	JMJD2C inh	ALR inh	Granule exo inh	PfM18AAP inh	MIN6 prolif
Nc1cccc2c(O)cccc12	-7	10	-4	23	/	-4
CC/C(Cc1ccccc1)=N/NC(=O)c1cccc(Br)c1	3	6	6	-9	3	0
CCOc1ccc(-c2nc(CCl)cs2)cc1	6	2	/	-2	-6	-4
CC(C)C(=O)n1nc(-c2cccnc2)nc1NCc1ccc(F)cc1	3	-6	97*	2	-14	-1
Cc1nc(NC(=O)c2ccccc2)sc1-c1csc(Nc2ccc(Cl)cc2Cl)n1	/	6	87*	/	-9	-6
COc1ccc(N2CCN(C(=O)C3CC(O)CN3S(=O)(=O)c3ccc([N+](=O)[O-])cc3)CC2)cc1 (configuration not stated)	0	-12	84*	-3	5	0
C#CCNC(=O)C[C@H]1C[C@@]2(C(=O)OC)C(=C[C@H](C(C)C)O[C@@H]2C2CC2)N(Cc2ccc3c(c2)OCO3)C1=O	-3	/	/	/	/	/
Nc1[nH]c(C(=O)c2ccc(Br)cc2)c(-c2ccc3ccccc3c2)c1C(=O)NCCc1c[nH]c2ccccc12	-7	/	/	/	/	/
